# Out of some 410,000 compounds screened, about 1,200 (0.29%) were called active. Not shown: some 2% with an inconclusive outcome. The sample holds actives, similar compounds and a random draw of the others, so the mix is not that of the screen. A number with no mark means an inactive call. Calls follow the shape of the dose curve; as a rule, active = well fitted activation curve with a large enough effect; inconclusive = small, poorly fitted or top-dose-only effect; inactive = flat fitted curve, though single readings scatter.
# Assay: qHTS of Nrf2 Activators; also: nearly all actives have a fitted effect of over 65% in size; as to activation: % of control where 0% means no effect
# Conditions: AREc32 ARE-luciferase reporter (MCF7-derived line), luminescence, 24 h; series mostly up to 46.1 µM; activation: at the top concentration
# Description: Many diseases have some form of oxidative stress injury and ties to inflammation, causing a host of problems for the patient. The antioxidant response element (ARE) plays an important role in alleviating the harmful effects of oxidative stress. The antioxidant response element (ARE) is a transcriptional regulatory element involved in the activation of genes coding for a number of antioxidant proteins and detoxifying enzymes. These enzymes work in concert to protect tissues from oxidative insults and chemical toxicities in human hepatocytes and immune cells. The protective effects of ARE activation are primarily triggered through Nrf2 (NF-E2-related factor) binding to and activating AREs. It is known that Nrf2 controls the production of over 250 antioxidant and detoxification proteins (Hu et al., 2006), thereby protecting tissues by increasing cellular antioxidant content and suppressing inflammatory signaling pathways. The transcription factor Nrf2 is a central link between oxidative chemicals, such as phenolic antioxidants and electrophilic compounds, and the activation of ARE. Nrf2 levels are constitutively low as a consequence of its interaction with Keap1, which targets its degradation (Zipper and Mulcahy, 2002). Electrophiles react with key cysteine residues in Keap1, releasing Nrf2 and allowing its translocation to the nucleus. Once within the nucleus, Nrf2 complexes with coactivators such as p300, and binds to the AREs to induce gene transcription of cytoprotective enzymes, resulting in the prevention of toxicity. Activation of Nrf2 protects tissues by increasing cellular antioxidant content and suppressing inflammatory signaling pathways. Identifying novel and potent Nrf2 activators by using the AREc32 cell line to detect ARE activation by small molecules will lead to the identification and development of probes to study protective pathways in multiple tissues. These specific probes are essential to study the ARE pathway, and eventually to determine whether this pathway does activate genes that could protect against a host of diseases, including cardiovascular diseases, obesity, diabetes, Alzheimer's, and Parkinson's disease.
# This project's aim is to identify novel and potent Nrf2 activators by using the AREc32 cell line to detect ARE activation by small molecules, which will lead to the identification and development of probes to study the ARE pathway.
# NIH Chemical Genomics Center [NCGC]
# NIH Molecular Libraries Probe Centers Network [MLPCN]
# Assay Submitter (PI): Curtis Klaassen, University of Kansas Medical Center
# 5 uL of 1000 cells/well of AREc32_Fluc cells are seeded into 1536-well plate in OPTI-MEM medium with 5% FBS. The plates are incubated overnight at 37 deg C with 5% CO2. Then through pin tool transfer, 23 nL of compounds are added to each well before a 24 hr incubation at 37 deg C with 5% CO2. After the addition of 2.5 uL of Steady-Glo. the plates are kept at RT for 30 min, before they are read on the ViewLux.
# Potency is read from the fitted curve at half-maximal effect.
SMILES,activation [%],Potency
N#CC1=C(N)Oc2c(c(=O)oc3ccccc23)C1c1ccccc1OC(=O)c1cccs1 (stereo not given),,11.2 µM (active)
Cc1cccc(Cn2cccc(C(=O)Nc3ccc4c(c3)OCCO4)c2=O)c1,-0.518,
CCNc1nc2[nH]c(=O)c3c(c2s1)OC(N)=C(C#N)C3c1cccs1 (stereo not given),2.92,
COc1ccc(C2C=C(C)Oc3c2c(=O)oc2ccccc32)cc1OC (stereo not given),-1.49,
Cc1ccc(-n2c(/C=C/c3cccc(C(F)(F)F)c3)nc3ccccc3c2=O)cc1,3.6,

# From PubChem BioAssay AID624171 (National Center for Advancing Translational Sciences (NCATS), 2012)
